Laboratory results reported in PubChem BioAssay.
Activity calls are given as the source filed them. Unless noted, the rule behind the calls is not given here.

How the values were obtained:
[1] = resazurin metabolic signal in HepG2 cells – cell-based, resazurin fluorescence, 24 h, PK04 Diversity Set, profiling panel (AID 1172); conditions: HepG2 viability, higher = more signal; note: test concentration not given here
[2] = budding yeast growth changes without added modifier – OD600, strain BY4716, 24 h, basal condition, primary screen (AID 1173); conditions: S. cerevisiae BY4716 growth, OD600, 24 h; higher = more signal, called active from +8 up or from −8 down
[3] = viability profiling in MM1S myeloma cells – cell-based, resazurin fluorescence, basal, 24 h, PK04 Diversity Set, profiling panel (AID 1174); conditions: higher = more signal, called active from +8 up or from −8 down;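 note: MM1S multiple myeloma cell line; test concentration not given here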
[4] = molecular target: Dihydroorotate dehydrogenase (quinone), mitochondrial (Plasmodium falciparum (isolate 3D7)) (UniProt Q08210); test: inhibition of P. falciparum DHODH – biochemical, C-terminal His tag, absorbance 600 nm, primary screen (AID 1175); conditions: PfDHODH enzyme, DCIP absorbance 600 nm; higher = more signal, called active from +8 up or from −8 down;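 note: recombinant parasite enzyme with a five histidine tag at its C terminus; test concentration not given here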
[5] = inhibition of PAO1 biofilm formation – strain PAO1, LB-PBS medium, absorbance 600 nm, primary screen (AID 1176); note: test concentration not given here; conditions: P. aeruginosa PAO1 growth/biofilm, A600, 12 h; higher = more signal
[6] = growth modulation of vineyard yeast isolate – strain RM11-1a, OD600, basal, 24 h, primary screen (AID 1177);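 note: cultures grown under basal conditions with no added stressor; test concentration not given here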; conditions: S. cerevisiae RM11-1a growth, OD600, 24 h; higher = more signal, called active from +8 up or from −8 down
[7] = growth of efflux-deficient E. coli DRC39 – strain DRC39, OD650, 24 h, E. coli filamentation inducers, primary screen (AID 1178);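 note: growth measured as culture turbidity by optical density at 650 nm; test concentration not given here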; conditions: E. coli DRC39 acrAB, higher = more signal, called active from +8 up or from −8 down
[8] = growth of efflux-deficient E. coli DRC39 – strain DRC39, OD650, 48 h, E. coli filamentation inducers, primary screen (AID 1179);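 note: screen aims at cell division blockers that make cells filament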; conditions: E. coli DRC39 delta-acrAB growth, higher = more signal, called active from +8 up or from −8 down
[9] = viability profiling in RPMI8226 myeloma cells – cell-based, resazurin fluorescence, basal, 24 h, PK04 Diversity Set, profiling panel (AID 1180); conditions: higher = more signal;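 note: RPMI8826 multiple myeloma cell line at 5000 cells per well; test concentration not given here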
[10] = molecular target: E3 ubiquitin-protein ligase XIAP (Homo sapiens) (UniProt P98170); test: small molecules binding XIAP protein – biophysical, small-molecule microarray, fluorescence 635 nm, primary screen (AID 1181); conditions: higher = more signal;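 note: score merges 667 nm emission and signal to noise over triplicate slides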
E3 ubiquitin-protein ligase XIAP (Homo sapiens), sequence (P98170 whole entry, looked up): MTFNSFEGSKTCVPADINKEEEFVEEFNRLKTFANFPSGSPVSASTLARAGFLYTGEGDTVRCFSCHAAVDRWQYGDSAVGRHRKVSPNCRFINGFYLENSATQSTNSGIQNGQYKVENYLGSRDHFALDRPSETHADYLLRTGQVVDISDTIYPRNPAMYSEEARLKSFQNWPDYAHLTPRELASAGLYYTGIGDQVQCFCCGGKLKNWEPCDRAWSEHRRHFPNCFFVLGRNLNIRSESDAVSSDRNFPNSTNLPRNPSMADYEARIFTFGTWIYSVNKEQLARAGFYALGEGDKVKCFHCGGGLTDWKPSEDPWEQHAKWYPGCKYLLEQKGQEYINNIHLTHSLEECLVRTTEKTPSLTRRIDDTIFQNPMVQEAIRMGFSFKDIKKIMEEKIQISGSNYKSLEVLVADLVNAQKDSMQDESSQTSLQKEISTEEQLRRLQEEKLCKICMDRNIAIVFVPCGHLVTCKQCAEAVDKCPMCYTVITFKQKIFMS

Dihydroorotate dehydrogenase (quinone), mitochondrial (Plasmodium falciparum (isolate 3D7)), sequence (Q08210 whole entry, looked up): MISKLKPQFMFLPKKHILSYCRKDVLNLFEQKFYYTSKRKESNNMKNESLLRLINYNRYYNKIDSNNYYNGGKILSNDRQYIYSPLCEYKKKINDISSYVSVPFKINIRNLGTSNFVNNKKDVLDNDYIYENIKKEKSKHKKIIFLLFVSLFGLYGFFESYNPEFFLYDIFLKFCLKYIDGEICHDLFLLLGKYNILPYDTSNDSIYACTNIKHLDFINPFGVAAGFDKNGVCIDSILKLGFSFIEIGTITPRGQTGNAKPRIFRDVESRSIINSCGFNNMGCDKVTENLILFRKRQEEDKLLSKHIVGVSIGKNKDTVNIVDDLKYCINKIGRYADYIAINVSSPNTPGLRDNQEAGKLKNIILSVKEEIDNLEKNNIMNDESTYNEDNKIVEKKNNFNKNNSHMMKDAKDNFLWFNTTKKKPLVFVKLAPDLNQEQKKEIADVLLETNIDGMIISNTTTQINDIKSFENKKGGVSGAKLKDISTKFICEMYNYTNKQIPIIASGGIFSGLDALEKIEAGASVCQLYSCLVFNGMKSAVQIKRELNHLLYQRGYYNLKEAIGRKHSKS

SMILES	z-score [1]	z-score [2]	z-score [3]	composite z-score [4]	z-score [5]	z-score [6]	z-score [7]	z-score [8]	z-score [9]	composite z-score [10]
O=C(NCc1ccc(F)cc1)[C@H]1C[C@H]2C(=O)NCC(=O)N2[C@H]1c1ccc(O)cc1	-1.15	0.407 (inactive)	0.0901 (inactive)	-0.0559 (inactive)	-0.0185 (inactive)	1.23 (inactive)	-0.42 (inactive)	-0.806 (inactive)	0.18	-0.294
C=C[C@@H](CO)N(Cc1ccc(OC)cc1)S(=O)(=O)c1ccc(Br)cc1	1.04	-5.71 (inactive)	-0.495 (inactive)	-2.32 (inactive)	-0.152 (inactive)	-1.99 (inactive)	1.66 (inactive)	1.88 (inactive)	-0.455	-0.434
COC(=O)[C@@]1(Cc2ccc(F)cc2)[C@H]2c3cc(C(=O)N(C)C)n(Cc4ccc(OC(F)(F)F)cc4)c3C[C@H]2CN1C(=O)c1ccccc1	-0.674	0.825 (inactive)	-0.933 (inactive)	-0.0384 (inactive)	0.604 (inactive)	0.245 (inactive)	-0.586 (inactive)	-0.499 (inactive)	-0.603	-0.102
CCOC(=O)C1=CC[C@@H](c2ccccc2)N(S(=O)(=O)c2ccc(C)cc2)[C@H]1c1ccccc1	-0.356	1.92 (inactive)	-0.564 (inactive)	1.03 (inactive)	0.85 (inactive)	1.75 (inactive)	-0.544 (inactive)	-0.244 (inactive)	-1.33	0.0512
COc1ccccc1CN1C(=O)c2ccccc2[C@](Cc2ccccc2I)(C(=O)O)[C@@H]1c1ccc(CO)cc1	-0.569	-1.49 (inactive)	-0.0504 (inactive)	-0.0436 (inactive)	0.416 (inactive)	0.0183 (inactive)	0.706 (inactive)	0.602 (inactive)	0.437	0.133
CC(C)NC(=O)[C@@]1(C)c2ccccc2C(=O)N(Cc2ccc(OC(F)(F)F)cc2)[C@H]1c1ccc(CO)cc1	-1.09	0.154 (inactive)	0.796 (inactive)	-0.852 (inactive)	0.559 (inactive)	0.973 (inactive)	-0.048 (inactive)	-0.6 (inactive)	0.959	-0.217
C#CCN(Cc1ccccc1Br)[C@H](/C=C/c1ccccc1)[C@@H](O)Cc1ccccc1	1.71	0.31 (inactive)	-0.309 (inactive)	0.342 (inactive)	-0.0825 (inactive)	1.05 (inactive)	1.84 (inactive)	1.24 (inactive)	-0.971	-0.0559
O=C(NCCN1CCOCC1)[C@@H]1c2ccccc2C(=O)N(C2Cc3ccccc3C2)[C@H]1c1ccc(CO)cc1	-0.174	-0.633 (inactive)	0.886 (inactive)	-1.79 (inactive)	0.404 (inactive)	-1.44 (inactive)	0.638 (inactive)	1.07 (inactive)	0.142	0.164
C=CCOC(=O)[C@@]1(Cc2ccccc2)C[C@H]2CO[C@H](c3ccc(OC)cc3)N2C1=O	-0.352	-2.69 (inactive)	0.437 (inactive)	-0.972 (inactive)	0.125 (inactive)	-1.1 (inactive)	-0.0115 (inactive)	-0.187 (inactive)	0.0399	-0.184
COCCCNC(=O)[C@@H]1c2ccccc2C(=O)N(C(C)C)[C@H]1c1ccc(CO)cc1	-0.388	0.214 (inactive)	0.054 (inactive)	0.367 (inactive)	0.168 (inactive)	1.03 (inactive)	0.0099 (inactive)	-0.525 (inactive)	-0.0303	-0.127
COc1cc(NN2C(C(O)c3ccc(N(C)C)cc3)C=CC3C(=O)N(c4ccccc4)C(=O)C32)cc(OC)c1OC (stereo not given)	-1.16	0.744 (inactive)	-0.581 (inactive)	-1.1 (inactive)	0.794 (inactive)	-0.591 (inactive)	-0.0722 (inactive)	-1.45 (inactive)	-1.46	0.38
COc1ccc(C(=O)Nc2ccc(CN3C(=O)[C@]4(O[C@H](CC(=O)N5Cc6ccccc6C[C@H]5CO)[C@@H]([Si](C)(C)c5ccc(OC)cc5)[C@@H]4C)c4ccccc43)cc2)cc1	-1.61	0.496 (inactive)	-1.13 (inactive)	-2.72 (inactive)	0.0002 (inactive)	2.48 (inactive)	-1.14 (inactive)	-1.09 (inactive)	-0.839	-0.239
O=c1cccc(-c2ccc([N+](=O)[O-])cc2)o1	0.269	-0.589 (inactive)	0.697 (inactive)	-0.371 (inactive)	0.201 (inactive)	-0.376 (inactive)	-0.0154 (inactive)	1.34 (inactive)	-0.425	0.515
CN(C)C(=O)[C@@]1(Cc2ccccc2)N=C(c2ccc(OCCCO)cc2)O[C@H]1c1ccccc1	1.6	-1.92 (inactive)	0.857 (inactive)	-0.177 (inactive)	-0.345 (inactive)	0.319 (inactive)	0.0862 (inactive)	-0.146 (inactive)	1.16	-0.205
CCCN1C(=O)[C@@]2(Cc3ccccc31)N=C(c1ccc(OCCCO)cc1)O[C@H]2c1ccccc1	0.293	-3.07 (inactive)	-2 (inactive)	-0.172 (inactive)	-0.124 (inactive)	0.806 (inactive)	-0.305 (inactive)	-1.03 (inactive)	-1.7	-0.212
CC(C)(C)OC(=O)CC[C@@]1(C(=O)NCC(O)CO)N=C(c2ccc(OCCCO)cc2)O[C@@H]1c1ccccc1CN=[N+]=[N-] (stereo not given in full)	0.507	-0.215 (inactive)	-0.0579 (inactive)	0.345 (inactive)	0.869 (inactive)	-0.181 (inactive)	0.642 (inactive)	-0.154 (inactive)	0.126	0.153
CC(C)N1C(=O)c2ccccc2[C@@H](C(=O)NCCN2CCOCC2)[C@@H]1c1ccc(CO)cc1	-0.229	0.525 (inactive)	-0.401 (inactive)	0.184 (inactive)	0.429 (inactive)	0.985 (inactive)	0.0059 (inactive)	-0.434 (inactive)	-0.0956	-0.465
Cn1cccc1C(O)C1C=CC2C(=O)N(c3ccccc3)C(=O)C2N1Nc1ccccc1 (stereo not given)	-0.194	0.917 (inactive)	-0.251 (inactive)	0.0729 (inactive)	0.571 (inactive)	-0.529 (inactive)	0.312 (inactive)	0.881 (inactive)	0.0611	-0.0773
CC1CC/C=C\[C@H]2OC34C=CCN(c5ccc(Cl)cc5)C(=O)[C@H]3N(C(C)CO)C(=O)[C@]4(C)C2C(=O)O1 (stereo not given in full)	0.66	-0.876 (inactive)	0.535 (inactive)	0.291 (inactive)	-0.428 (inactive)	0.33 (inactive)	1.31 (inactive)	1.48 (inactive)	0.555	0.3
O=C(C1N=C(c2ccc(OCCCO)cc2)N(c2ccccc2)O1)N1CCCCC1 (stereo not given)	0.377	-0.769 (inactive)	1.15 (inactive)	-0.152 (inactive)	-1.35 (inactive)	-0.587 (inactive)	0.457 (inactive)	0.15 (inactive)	0.188	0.0761
O=C(Cc1ccccc1)[C@H]1C2C=CCCC(c3ccccc3)=C2CN1Cc1ccccc1 (stereo not given in full)	1.37	-2.98 (inactive)	0.806 (inactive)	-0.658 (inactive)	1.44 (inactive)	-0.546 (inactive)	1.64 (inactive)	1.29 (inactive)	1.08	-0.441
NCCCCCNC(=O)[C@H]1C[C@H]2C(=O)N3CCC[C@H]3C(=O)N2[C@H]1c1cccc(OCCO)c1	-1.25	-0.0559 (inactive)	-0.02 (inactive)	0.322 (inactive)	-0.252 (inactive)	-0.132 (inactive)	-0.658 (inactive)	-1.33 (inactive)	-0.29	0.256
C=CCN1C(=O)[C@]2(CCS(=O)(=O)c3ccccc3)N=C(c3ccc(OCCCO)cc3)O[C@@H]2c2ccccc21	-0.735	0.383 (inactive)	-1.36 (inactive)	-0.756 (inactive)	0.218 (inactive)	0.742 (inactive)	0.7 (inactive)	0.916 (inactive)	-1.96	0.0738
CC1CC/C=C\[C@H]2OC34C=CCN(C(C)C)C(=O)[C@H]3N(CCO)C(=O)[C@@H]4C2C(=O)O1 (stereo not given in full)	-0.961	0.486 (inactive)	0.802 (inactive)	0.705 (inactive)	-0.413 (inactive)	0.651 (inactive)	0.764 (inactive)	0.341 (inactive)	0.838	0.0484
CC1CC/C=C\[C@H]2OC34C=CCN(Cc5ccccc5)C(=O)[C@H]3N(C(CO)C(C)C)C(=O)[C@@H]4C2C(=O)O1 (stereo not given in full)	0.145	0.325 (inactive)	0.325 (inactive)	-0.841 (inactive)	0.205 (inactive)	0.558 (inactive)	0.426 (inactive)	0.523 (inactive)	0.775	-0.211
[N-]=[N+]=Nc1ccccc1C[C@@]1(C(=O)N2CCOCC2)N=C(c2ccc(OCCCO)cc2)O[C@@H]1c1ccccc1	-0.339	-1.76 (inactive)	-0.967 (inactive)	-0.132 (inactive)	0.413 (inactive)	-0.0584 (inactive)	0.37 (inactive)	-0.0378 (inactive)	-0.0984	-0.09
